Assay [1] is described as follows: ATG_TAL_CIS: Attagene CIS-FACTORIAL HepG2 Assay for human TAL Basal Promoter (AID 2282966).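 Further: background control endpoint measuring basal TAL promoter reporter mRNA not a specific factor.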 The note with it: HepG2 Attagene cis-factorial TAL promoter reporter; actives raise or lower the signal. A digest of the protocol: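 HepG2, transient MRTU transfection, 24 h compound exposure; RNA → oligo(dT) RT → PCR → 6-FAM primer extension → HpaI digest → CE fluorescence. Bidirectional curve fit vs DMSO. Background-control readout.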

Assay [2] is described as follows: ATG_TGFb_CIS: Attagene CIS-FACTORIAL HepG2 Assay for human Transforming Growth Factor (TGF) (AID 2282967). As to conditions: HepG2 Attagene CIS TGFb reporter, mRNA transcription; actives raise or lower the signal. A digest of the protocol:
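Endogenous TGFB1-linked transcription factor activity read as reporter mRNA via RT-PCR and capillary electrophoresis, 24 h after dosing transiently transfected HepG2 cells. Gain or loss of signal fitted relative to DMSO.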

Assay [3] can be described thus: ATG_VDRE_CIS: Attagene CIS-FACTORIAL HepG2 Assay for human Vitamin D Receptor Element (VDRE) (AID 2282968). As to conditions: HepG2 VDRE cis-reporter transcription, actives raise or lower the signal. The procedure, abridged: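 Readout is VDRE-driven reporter mRNA reflecting endogenous factor activity in human HepG2 cells, sampled 24 h post-dose. Quantification used labelled RT-PCR products separated by capillary electrophoresis; bidirectional analysis relative to DMSO.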

Assay [4] addresses Nuclear receptor subfamily 1 group I member 3 (Homo sapiens) (UniProt Q14994). Briefly: ATG_CAR_TRANS: Attagene TRANS-FACTORIAL HepG2 Assay for human Constitutive Androstane Receptor (CAR) (AID 2282969; active means hit-call score of the fitted dose curve at least 0.9, where 1 is the maximum;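 further: activators raise reporter mRNA above DMSO so AC50 marks induction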). As to conditions: HepG2 Attagene TRANS-FACTORIAL CAR reporter. The procedure, abridged:
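Signal is reporter mRNA induction relative to DMSO, measured 24 h after dosing by RT-PCR with fluorescent primer extension and capillary electrophoresis. Human HepG2 liver cells carried transiently transfected chimeric NR-Gal4/GAL4-UAS reporter constructs.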

Assay [5] deals with Steroid hormone receptor ERR1 (Homo sapiens) (UniProt P11474). Briefly: ATG_ERRa_TRANS: Attagene TRANS-FACTORIAL HepG2 Assay for human Estrogen-Related Receptor alpha (ERRa) (AID 2282971; active means hit-call score of the fitted dose curve at least 0.9, where 1 is the maximum). As to conditions: HepG2 Attagene TRANS reporter, ERRa transactivation. The procedure, abridged:
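Transfected HepG2, 24 h dosing, ERRa-Gal4 chimera driving GAL4-UAS reporter. Readout: reporter mRNA via RT-PCR plus capillary electrophoresis (fluorescence). Positive direction vs DMSO control.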

Assay [6] addresses X-box-binding protein 1 (Homo sapiens) (UniProt P17861). Put plainly: ATG_Xbp1_CIS: Attagene CIS-FACTORIAL HepG2 Assay for human X-box Binding Protein 1 (XBP1) (AID 2282972). The note with it: HepG2 XBP1 cis-element reporter, Attagene multiplex; actives raise or lower the signal. A digest of the protocol: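 Reporter transcripts were quantified by RT-PCR with fluorescent primer extension and capillary electrophoresis after 24 h chemical exposure. Cells: transiently transfected HepG2 carrying cis-regulated reporter constructs; data fitted bidirectionally relative to DMSO.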

Assay [7] has as its target Estrogen-related receptor gamma (Homo sapiens) (UniProt P62508). Briefly: ATG_ERRg_TRANS: Attagene TRANS-FACTORIAL HepG2 Assay for human Estrogen-Related Receptor gamma (ERRg) (AID 2282977; active means hit-call score of the fitted dose curve at least 0.9, where 1 is the maximum;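 further: hits increase reporter signal over DMSO so potencies reflect activators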). The note with it: HepG2 Attagene TRANS reporter, ERRg transactivation. The procedure, abridged: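 Exogenous NR-Gal4 chimera activity measured as reporter transcript induction after 24 h in transiently transfected HepG2 cells. RNA reverse-transcribed, PCR-amplified, 6-FAM-labelled and resolved by capillary electrophoresis; increase over DMSO baseline.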

The target of assay [8] is Oxysterols receptor LXR-beta (Homo sapiens) (UniProt P55055). Put plainly: ATG_LXRb_TRANS: Attagene TRANS-FACTORIAL HepG2 Assay for human Liver X Receptor beta (LXRb) (AID 2282981; active means hit-call score of the fitted dose curve at least 0.9, where 1 is the maximum). The note with it: HepG2 Attagene TRANS GAL4-LXRb reporter, mRNA. A digest of the protocol: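 After 24 h chemical treatment of transfected HepG2 cells carrying exogenous NR-Gal4 chimeras, reporter mRNA was quantified by fluorescent RT-PCR and capillary electrophoresis; activity taken as increase over DMSO controls.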

In assay [9] the target is Hepatocyte nuclear factor 4-alpha (Homo sapiens) (UniProt P41235). Briefly: ATG_HNF4a_TRANS: Attagene TRANS-FACTORIAL HepG2 Assay for human Hepatocyte Nuclear Factor 4 alpha (HNF4a) (AID 2282982; active means hit-call score of the fitted dose curve at least 0.9, where 1 is the maximum). As to conditions: HepG2 HNF4a transactivation reporter, mRNA readout. The procedure, abridged: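 Activity of an exogenous HNF4a–Gal4 fusion scored as induced GAL4-UAS reporter transcripts after 24 h chemical exposure of transfected human HepG2 cells. Read-out via RT-PCR with 6-FAM labelling and capillary electrophoresis; rise over DMSO baseline.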

Assay [10] is described as follows: ATG_M_06_TRANS: Attagene TRANS-FACTORIAL HepG2 Assay for M06 Transcription Factor (Internal Marker) (AID 2282983; active means hit-call score of the fitted dose curve at least 0.9, where 1 is the maximum). As to conditions: HepG2 Attagene TRANS M06 internal marker reporter. A digest of the protocol:
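Read-out: fluorescent reporter cDNA fragments resolved by capillary electrophoresis after RT-PCR and HpaI cut. Source cells were HepG2 carrying transfected multi-reporter GAL4 constructs, dosed 24 h. Increase over DMSO control analysed.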

The target of assay [11] is Nuclear receptor subfamily 4 group A member 2 (Homo sapiens) (UniProt P43354). Put plainly: ATG_NURR1_TRANS: Attagene TRANS-FACTORIAL HepG2 Assay for human Nuclear Receptor Related Protein 1 (NURR1) (AID 2282985; active means hit-call score of the fitted dose curve at least 0.9, where 1 is the maximum). As to conditions: HepG2 Attagene TRANS reporter, mRNA readout. A digest of the protocol:
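Reporter transcript induction, measured by RT-PCR with fluorescent labelling, HpaI digestion and capillary electrophoresis, after 24 hr dosing of human HepG2 cells transiently expressing an exogenous NR-Gal4 fusion with GAL4-UAS-driven reporters; DMSO as baseline.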

Assay [12] addresses Transcriptional activator Myb (Homo sapiens) (UniProt P10242). Briefly: ATG_Myb_CIS: Attagene CIS-FACTORIAL HepG2 Assay for human Myeloblastosis (Myb) Proto-Oncogene Transcription Factor (AID 2282986). The note with it: HepG2 Attagene CIS-FACTORIAL Myb reporter transcription; actives raise or lower the signal. A digest of the protocol:
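Transiently transfected HepG2 cells carrying a multiplexed cis-promoter reporter set report endogenous Myb activity after 24 h compound exposure. Reporter mRNA is read by RT-PCR with capillary electrophoresis of fluorescent products, fitted bidirectionally against DMSO.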

For assay [13], the target named is Nuclear respiratory factor 1 (Homo sapiens) (UniProt Q16656). Put plainly: ATG_NRF1_CIS: Attagene CIS-FACTORIAL HepG2 Assay for human Nuclear Respiratory Factor 1 (NRF1) Orphan Gene (AID 2282987). As to conditions: HepG2 NRF1 cis-element reporter, Attagene multiplex; actives raise or lower the signal. The procedure, abridged:
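HepG2 cells transiently transfected with multiple cis-regulated reporter units, exposed 24 h. Reporter mRNAs measured by RT-PCR, fluorescent labelling, HpaI digestion and capillary electrophoresis; bidirectional fitting against DMSO.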

Assay [14] is described as follows: ATG_NFI_CIS: Attagene CIS-FACTORIAL HepG2 Assay for human Nuclear Factor I (NFI) (AID 2282989). As to conditions: HepG2 cis-regulatory reporter, NFI response element transcription; actives raise or lower the signal. The procedure, abridged: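 Reporter transcripts were measured by RT-PCR with fluorescent primer extension and capillary electrophoresis 24 h post-treatment. HepG2 cells carried transiently transfected cis-regulated reporter constructs reporting endogenous factor activity; gain or loss fitted against DMSO baseline.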

A short description of assay [15]: ATG_M_19_TRANS: Attagene TRANS-FACTORIAL HepG2 Assay for M19 Transcription Factor (Internal Marker) (AID 2282974; active means hit-call score of the fitted dose curve at least 0.9, where 1 is the maximum). The note with it: HepG2 Attagene TRANS-FACTORIAL M19 internal marker reporter. The procedure, abridged:
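HepG2 transiently transfected with GAL4-UAS multiplex reporter constructs, exposed 24 h; reporter RNA quantified by RT-PCR, 6-FAM labeling, HpaI digestion and capillary electrophoresis; internal background marker fitted upward versus DMSO.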

The target of assay [16] is Glucocorticoid receptor (Homo sapiens) (UniProt P04150). Briefly: ATG_GR_TRANS: Attagene TRANS-FACTORIAL HepG2 Assay for human Glucocorticoid Receptor (GR) (AID 2282978; active means hit-call score of the fitted dose curve at least 0.9, where 1 is the maximum;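 further: activators score as hits since higher reporter transcript over DMSO is fitted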). The note with it: HepG2 Attagene TRANS GR reporter, mRNA transcription. A digest of the protocol:
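HepG2 cells transiently transfected with GAL4-UAS reporter units and exogenous GR-Gal4 chimera, dosed 24 h. Reporter mRNA by RT-PCR, FAM labeling, HpaI digest and capillary electrophoresis; gain-of-signal fit versus DMSO.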

Assay [17] addresses Oxysterols receptor LXR-alpha (Homo sapiens) (UniProt Q13133). Put plainly: ATG_LXRa_TRANS: Attagene TRANS-FACTORIAL HepG2 Assay for human Liver X Receptor alpha (LXRa) (AID 2282980; active means hit-call score of the fitted dose curve at least 0.9, where 1 is the maximum). As to conditions: HepG2 Attagene TRANS reporter, LXRa transactivation. A digest of the protocol:
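Read-out: reporter transcript levels by RT-PCR plus capillary electrophoresis, fluorescence intensity. Transiently transfected HepG2, exogenous NR-GAL4 chimera, GAL4-UAS reporters; 24 h compound exposure. Activity = increase over DMSO negative control.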

Assay [18] can be described thus: ATG_M_32_TRANS: Attagene TRANS-FACTORIAL HepG2 Assay for M32 Transcription Factor (Internal Marker) (AID 2282984; active means hit-call score of the fitted dose curve at least 0.9, where 1 is the maximum;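 further: transcript level of a background control reporter unit measured by RT-PCR and capillary electrophoresis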). As to conditions: HepG2 Attagene TRANS M32 internal marker reporter. A digest of the protocol: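 Internal background reporter in transfected HepG2: after 24 h chemical exposure, RNA reverse-transcribed, reporter cDNA amplified, fluorescently labelled and HpaI-cut, then sized by capillary electrophoresis. Gain of signal fitted against DMSO control.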

SMILES strings stand for the structures. Inconclusive results are not listed. Active and inactive are the calls of the source. How the source made its calls, unless noted: active means hit-call score of the fitted dose curve at least 0.9, where 1 is the maximum; inactive means score below 0.9.

Chain of X-box-binding protein 1 (Homo sapiens) (P17861 whole entry, looked up): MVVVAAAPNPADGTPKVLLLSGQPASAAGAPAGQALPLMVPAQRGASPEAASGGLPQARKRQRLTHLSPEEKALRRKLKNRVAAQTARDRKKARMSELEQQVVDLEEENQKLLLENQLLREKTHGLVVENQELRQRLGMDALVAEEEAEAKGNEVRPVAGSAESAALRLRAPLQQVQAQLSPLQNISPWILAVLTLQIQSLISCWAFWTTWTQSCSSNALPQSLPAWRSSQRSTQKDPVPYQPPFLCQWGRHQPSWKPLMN
Chain of Nuclear receptor subfamily 1 group I member 3 (Homo sapiens) (Q14994 whole entry, looked up, the tested form may be a part): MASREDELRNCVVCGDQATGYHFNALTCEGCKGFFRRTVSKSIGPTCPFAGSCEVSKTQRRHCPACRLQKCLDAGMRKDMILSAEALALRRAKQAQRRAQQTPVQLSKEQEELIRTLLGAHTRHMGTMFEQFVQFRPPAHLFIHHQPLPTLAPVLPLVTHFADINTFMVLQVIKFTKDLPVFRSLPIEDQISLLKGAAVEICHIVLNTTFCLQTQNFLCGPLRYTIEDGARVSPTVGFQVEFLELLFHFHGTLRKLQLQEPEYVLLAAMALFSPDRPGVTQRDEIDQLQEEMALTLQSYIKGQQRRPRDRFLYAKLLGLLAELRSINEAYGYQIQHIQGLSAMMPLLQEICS
Chain of Nuclear respiratory factor 1 (Homo sapiens) (Q16656 whole entry, looked up): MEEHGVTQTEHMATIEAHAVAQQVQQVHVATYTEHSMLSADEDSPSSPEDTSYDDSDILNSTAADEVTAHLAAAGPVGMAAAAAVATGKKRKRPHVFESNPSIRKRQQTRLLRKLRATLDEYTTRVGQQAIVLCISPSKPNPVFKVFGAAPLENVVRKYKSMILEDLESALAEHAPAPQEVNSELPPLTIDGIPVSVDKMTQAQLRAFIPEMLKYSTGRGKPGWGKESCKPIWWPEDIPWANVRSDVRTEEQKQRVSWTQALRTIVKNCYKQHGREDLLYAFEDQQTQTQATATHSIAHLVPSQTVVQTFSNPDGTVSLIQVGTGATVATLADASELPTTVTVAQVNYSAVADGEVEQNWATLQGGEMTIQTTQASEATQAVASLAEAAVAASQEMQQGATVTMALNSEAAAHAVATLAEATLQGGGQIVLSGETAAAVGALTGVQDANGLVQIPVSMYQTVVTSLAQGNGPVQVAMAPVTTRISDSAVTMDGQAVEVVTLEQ
Chain of Nuclear receptor subfamily 4 group A member 2 (Homo sapiens) (P43354 whole entry, looked up, the tested form may be a part): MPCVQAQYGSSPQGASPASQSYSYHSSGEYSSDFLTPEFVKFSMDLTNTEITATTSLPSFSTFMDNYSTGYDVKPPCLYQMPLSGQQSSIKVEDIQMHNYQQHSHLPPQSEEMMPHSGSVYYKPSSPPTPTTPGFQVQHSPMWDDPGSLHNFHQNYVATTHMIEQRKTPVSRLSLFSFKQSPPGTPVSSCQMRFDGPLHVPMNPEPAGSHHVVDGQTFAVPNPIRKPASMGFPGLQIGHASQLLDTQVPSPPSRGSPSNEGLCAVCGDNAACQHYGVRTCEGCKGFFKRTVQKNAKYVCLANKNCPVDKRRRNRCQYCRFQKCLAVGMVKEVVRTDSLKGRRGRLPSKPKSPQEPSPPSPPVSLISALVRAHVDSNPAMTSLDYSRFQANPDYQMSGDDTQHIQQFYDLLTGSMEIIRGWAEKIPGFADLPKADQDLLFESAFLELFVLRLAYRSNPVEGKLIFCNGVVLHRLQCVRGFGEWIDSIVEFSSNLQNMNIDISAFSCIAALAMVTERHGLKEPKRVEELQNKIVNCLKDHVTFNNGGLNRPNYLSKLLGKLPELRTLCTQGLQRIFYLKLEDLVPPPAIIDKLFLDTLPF
Chain of Glucocorticoid receptor (Homo sapiens) (P04150 whole entry, looked up, the tested form may be a part): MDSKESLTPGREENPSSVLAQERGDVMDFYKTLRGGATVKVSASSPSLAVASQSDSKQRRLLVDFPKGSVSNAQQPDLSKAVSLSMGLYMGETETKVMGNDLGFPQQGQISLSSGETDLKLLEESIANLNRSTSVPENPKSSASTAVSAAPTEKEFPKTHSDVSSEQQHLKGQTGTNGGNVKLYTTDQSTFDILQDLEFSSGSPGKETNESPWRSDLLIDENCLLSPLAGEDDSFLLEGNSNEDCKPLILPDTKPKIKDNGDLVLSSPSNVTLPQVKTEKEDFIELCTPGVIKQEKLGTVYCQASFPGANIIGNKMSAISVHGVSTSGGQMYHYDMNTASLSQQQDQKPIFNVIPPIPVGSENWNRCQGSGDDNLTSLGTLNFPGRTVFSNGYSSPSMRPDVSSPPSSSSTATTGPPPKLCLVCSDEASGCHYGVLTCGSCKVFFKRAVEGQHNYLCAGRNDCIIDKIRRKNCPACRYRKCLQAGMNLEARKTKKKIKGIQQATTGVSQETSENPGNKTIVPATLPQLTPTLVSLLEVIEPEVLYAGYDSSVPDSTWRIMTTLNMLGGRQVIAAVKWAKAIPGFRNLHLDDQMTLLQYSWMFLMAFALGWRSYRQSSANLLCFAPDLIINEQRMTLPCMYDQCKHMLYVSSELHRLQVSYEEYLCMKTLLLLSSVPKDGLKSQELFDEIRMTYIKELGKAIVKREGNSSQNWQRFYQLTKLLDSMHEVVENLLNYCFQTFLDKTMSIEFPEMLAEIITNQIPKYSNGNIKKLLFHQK
Chain of Oxysterols receptor LXR-beta (Homo sapiens) (P55055 whole entry, looked up, the tested form may be a part): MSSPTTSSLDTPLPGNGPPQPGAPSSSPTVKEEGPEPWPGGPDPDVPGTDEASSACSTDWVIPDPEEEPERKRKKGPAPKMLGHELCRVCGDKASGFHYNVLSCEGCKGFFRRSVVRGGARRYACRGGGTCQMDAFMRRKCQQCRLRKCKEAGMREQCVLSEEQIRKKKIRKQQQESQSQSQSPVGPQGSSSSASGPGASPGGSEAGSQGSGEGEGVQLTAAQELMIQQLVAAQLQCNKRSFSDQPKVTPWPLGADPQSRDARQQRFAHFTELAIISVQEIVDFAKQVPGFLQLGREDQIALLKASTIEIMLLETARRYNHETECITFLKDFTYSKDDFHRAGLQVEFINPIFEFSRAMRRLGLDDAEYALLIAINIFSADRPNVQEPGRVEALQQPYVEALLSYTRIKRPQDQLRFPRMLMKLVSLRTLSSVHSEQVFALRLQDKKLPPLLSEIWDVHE
Chain of Hepatocyte nuclear factor 4-alpha (Homo sapiens) (P41235 whole entry, looked up, the tested form may be a part): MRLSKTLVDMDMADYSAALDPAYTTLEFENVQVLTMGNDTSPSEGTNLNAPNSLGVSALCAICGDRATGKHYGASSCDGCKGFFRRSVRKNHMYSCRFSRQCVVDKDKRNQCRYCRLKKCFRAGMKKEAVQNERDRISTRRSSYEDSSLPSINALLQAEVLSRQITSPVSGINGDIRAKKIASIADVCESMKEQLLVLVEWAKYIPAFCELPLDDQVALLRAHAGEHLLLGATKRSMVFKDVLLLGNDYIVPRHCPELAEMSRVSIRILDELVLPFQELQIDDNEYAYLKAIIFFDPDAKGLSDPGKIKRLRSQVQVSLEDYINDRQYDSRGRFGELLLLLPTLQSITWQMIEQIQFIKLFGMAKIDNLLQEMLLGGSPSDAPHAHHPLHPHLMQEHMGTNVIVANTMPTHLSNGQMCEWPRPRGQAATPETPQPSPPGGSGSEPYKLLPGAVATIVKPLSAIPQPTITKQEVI
Chain of Transcriptional activator Myb (Homo sapiens) (P10242 whole entry, looked up): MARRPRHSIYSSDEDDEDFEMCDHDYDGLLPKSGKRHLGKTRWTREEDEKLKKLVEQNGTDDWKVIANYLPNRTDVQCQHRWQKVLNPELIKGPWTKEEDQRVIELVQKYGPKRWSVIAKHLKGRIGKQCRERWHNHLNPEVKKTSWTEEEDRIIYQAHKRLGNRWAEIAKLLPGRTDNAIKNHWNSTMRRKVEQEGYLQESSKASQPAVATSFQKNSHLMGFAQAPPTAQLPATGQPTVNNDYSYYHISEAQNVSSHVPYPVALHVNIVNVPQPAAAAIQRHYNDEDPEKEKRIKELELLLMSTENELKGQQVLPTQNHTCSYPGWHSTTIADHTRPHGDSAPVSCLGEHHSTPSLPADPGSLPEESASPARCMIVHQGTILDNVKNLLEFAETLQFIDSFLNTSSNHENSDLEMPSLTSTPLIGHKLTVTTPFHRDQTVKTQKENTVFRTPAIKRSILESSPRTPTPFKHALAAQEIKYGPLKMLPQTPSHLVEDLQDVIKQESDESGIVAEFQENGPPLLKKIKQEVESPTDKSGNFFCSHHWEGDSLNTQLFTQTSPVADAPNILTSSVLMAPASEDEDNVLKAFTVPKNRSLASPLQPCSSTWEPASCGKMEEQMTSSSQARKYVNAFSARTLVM
Chain of Oxysterols receptor LXR-alpha (Homo sapiens) (Q13133 whole entry, looked up, the tested form may be a part): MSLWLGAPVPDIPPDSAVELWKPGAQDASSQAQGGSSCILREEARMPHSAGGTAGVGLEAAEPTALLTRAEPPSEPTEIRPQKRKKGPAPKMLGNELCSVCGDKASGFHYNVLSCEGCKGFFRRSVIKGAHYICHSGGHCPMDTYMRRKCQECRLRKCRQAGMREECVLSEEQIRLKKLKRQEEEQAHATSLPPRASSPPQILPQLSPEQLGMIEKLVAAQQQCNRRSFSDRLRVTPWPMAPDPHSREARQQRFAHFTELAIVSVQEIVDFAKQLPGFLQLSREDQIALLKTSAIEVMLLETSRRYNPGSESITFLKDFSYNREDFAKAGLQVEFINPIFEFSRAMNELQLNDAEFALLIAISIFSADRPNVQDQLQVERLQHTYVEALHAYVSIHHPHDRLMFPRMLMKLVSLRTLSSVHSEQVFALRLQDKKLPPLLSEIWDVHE
Chain of Steroid hormone receptor ERR1 (Homo sapiens) (P11474 whole entry, looked up, the tested form may be a part): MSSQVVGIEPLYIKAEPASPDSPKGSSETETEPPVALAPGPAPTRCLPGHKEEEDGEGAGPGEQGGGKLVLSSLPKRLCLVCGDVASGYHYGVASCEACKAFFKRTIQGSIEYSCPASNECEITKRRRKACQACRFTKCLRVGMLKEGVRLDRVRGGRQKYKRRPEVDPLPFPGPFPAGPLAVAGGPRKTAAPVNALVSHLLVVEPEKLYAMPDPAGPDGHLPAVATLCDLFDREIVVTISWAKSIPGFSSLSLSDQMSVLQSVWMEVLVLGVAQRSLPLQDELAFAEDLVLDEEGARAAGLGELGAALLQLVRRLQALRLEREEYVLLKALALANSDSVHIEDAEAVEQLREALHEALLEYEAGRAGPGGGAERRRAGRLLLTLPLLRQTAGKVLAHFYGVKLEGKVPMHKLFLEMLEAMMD

`C=CC(=O)OCCC#N`: the compound was classed as inactive in [1], in [2], in assay [4], in assay [5], in assay [7] and in assay [8]. The compound was called inactive in [9], in assay [10], in [11], in assay [12], in assay [13] and in assay [14]. Further, the AC50 in [3] is 48.8 µM (active); in assay [6], 36.4 µM (active).

Regarding `O=C(O)c1cc(C(=O)O)cc([N+](=O)[O-])c1`, the call in assay [1], in assay [2], in assay [3], in [4], in assay [6] and in assay [15] was inactive. The compound was classed as inactive in assay [16], in assay [17], in assay [8], in assay [18], in [11] and in [12]. Besides, the outcome in assay [13] was inactive.

As for `C=CCOC(=O)CCCCCC`, the result in assay [1], in assay [3], in assay [4], in [6], in [15] and in [16] was inactive. In addition, the outcome in assay [9], in assay [10], in assay [18], in [11], in assay [12] and in assay [13] was inactive. In assay [14], the outcome was inactive. Besides, the AC50 in assay [2] was 0.0799 µM (active).

Consider `CC(=O)C1(C)CC2=C(CCCC2(C)C)CC1C` (stereo not drawn), for which the AC50 in assay [1] is 148 µM (active); in assay [14], 187 µM (active). Besides, the compound was classed as inactive in assay [2], in [3], in [4], in [6], in assay [15] and in assay [16]. Besides, the compound was called inactive in assay [17], in [8] and in [13].

Turning to `Cc1ccc2c(c1)C(=O)OC2=O`, the call in assay [1], in assay [2], in assay [3], in assay [4], in assay [6] and in assay [15] was inactive. Also, the call in assay [16], in assay [9], in assay [18], in assay [12] and in assay [13] was inactive.
